Out of some 360,000 compounds screened, about 830 (0.23%) were called active.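 Rule for the calls: active = mean luciferase reporter signal, scaled so untreated is 0 and the glycosylation-blocking control 100, at or above a set limit in every replicate; inconclusive = mean reaches the limit but not every replicate does; inactive = mean below the limit.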 The sample as a whole holds a higher share of actives than the screen did.

The text below walks through data of PubChem BioAssay AID588692 (Broad Institute, 2011).

The assay is described as follows: increase of ERlucT glycosylation luciferase signal, primary screen, N-linked glycosylation inhibitor project, D54 ERlucT cells, luminescence, set 2 (AID 588692).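 Note: luciferase carries N-glycosylation sites so blocking glycosylation raises the light; 0% = median of neutral control wells and 100% = median of 100 nM tunicamycin wells.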 The note with it: 24 h, at 12.5 µM, hits give high values, percent of 100 nM tunicamycin response.
With `CCN(CC)C(=O)CSc1nnc(-c2cnccn2)n1-c1ccc(C)cc1`, the reporter increase is 1.32% (inactive).
As for `CCCn1nc(C(=O)Nc2ccc3nc(C)sc3c2)c2ccccc2c1=O`, the figure is -5.69% (inactive); as for `CCn1nc(C(=O)NNC(=O)C2CSC3(C)CCC(=O)N23)c2ccccc2c1=O` (configuration not stated), -0.092% (inactive); as for `Cc1ccc2nc(-c3ccncc3)cc(C(=O)Nc3ccncc3)c2c1`, 29.9% (active).
The result for `O=C(Nc1cccc(Cc2ccccc2)c1)Nc1ccc2nc([C@@H]3O[C@H](CO)[C@@H](O)[C@H](O)[C@H]3O)[nH]c2c1` reads 0.008% (inactive).
Consider `CC(NCc1cccs1)C(=O)Nc1cc(Cl)cc(Cl)c1` (configuration not stated), for which the reporter increase is 0.0655% (inactive).
The result for `O=[N+]([O-])c1ccc(C=Nc2ccc(Cl)cc2Cl)s1` reads 36.7% (active); that for `C[C@@H]1C[C@@H]2O[C@H]2/C=C\C=C\C(=O)Cc2c(Cl)c(O)cc(O)c2C(=O)O1`, -14.3% (inactive).
The result for `Cc1ccc2c(c1)NC(=O)[C@@]1(C)[C@@H](c3ccccc3)[C@H]3COc4ccc(Cl)cc4[C@@H]3N1C2=O` reads 19.6% (inactive); that for `Cc1ccc(C(=O)NCC(c2cccs2)N(C)C)cc1S(=O)(=O)N1CCOCC1` (configuration not stated), 0.45% (inactive).
For the molecule `CCc1ccccc1NC(=O)Cc1cn(C)c2ccccc12`, the reporter increase was 0.183% (inactive).
As for `CCCNC(=O)C1(C)CCCN(C(=O)c2oc3ccccc3c2C)C1` (configuration not stated), the figure is -0.622% (inactive); as for `Cc1cccc(C(=O)NCc2nnc(SC(C)C(=O)Nc3nnc(C)s3)n2C)c1` (configuration not stated), -0.286% (inactive).
As for `Cn1cnnc1SCc1nnc(-c2ccccc2Br)o1`, the figure is 2.03% (inactive); as for `O=C(N/N=C/c1cccc(Br)c1)c1ccc(N2CCCC2=O)cc1`, 29.6% (active); as for `Cc1ccccc1Nc1nc(N)nc(CN2CCN(c3ccccn3)CC2)n1`, 1.95% (inactive).
Turning to `O=C(NCCN1CCOCC1)c1ccccc1N1C(=O)[C@@H]2Cc3c([nH]c4ccccc34)C(c3cccc(Cl)c3)N2C1=O` (some centres not stated), the reporter increase is 4.03% (inactive).
The result for `O=C(N/N=C/C=C/c1ccccc1)C1CC1(c1ccccc1)c1ccccc1` (configuration not stated) reads -0.496% (inactive).
The result for `O=C(CCl)Nc1ccc(Sc2ccc(NC(=O)CCl)cc2)cc1` reads 41% (active); that for `COc1ccc(C(=O)NCC(c2ccco2)N2CCc3ccccc32)cc1OC` (configuration not stated), 2.39% (inactive); that for `COc1ccc(C)cc1NC(=O)CSc1cccc[n+]1[O-]`, 1.45% (inactive).
Consider `COc1ccc(C2=Nn3c(nnc3-c3ccccc3OC)SC2)cc1OC1CCCC1`, for which the reporter increase was 33.9% (active).
With `Cc1cccc(C)c1OCCN1CCOCC1`, the reporter increase is -0.152% (inactive).
As for `COc1cccc(CNC(=O)Cn2c(=O)oc3cc(S(=O)(=O)N4CCCCC4)ccc32)c1`, the figure is -0.785% (inactive); as for `O=C(Nc1ccc(Cl)cc1)C1Cc2c(-c3ccc4c(c3)OCO4)ccnc2O1` (configuration not stated), 1.69% (inactive); as for `CCN(C(=O)c1cc([N+](=O)[O-])ccc1NCc1cccnc1)c1ccccc1`, -2.09% (inactive).
`CCOC(=O)C1CCCN(Cc2nc(N)nc(Nc3ccc(C)cc3)n2)C1` (configuration not stated): the reporter increase is 1.57% (inactive).
As for `COc1ccc2[nH]c3c(c2c1)CCN1C(=O)C(CC(=O)NCCc2ccccn2)C[C@H](C(=O)N2CCOCC2)[C@@]31C` (some centres not stated), the figure is 2.29% (inactive); as for `O=C1C2C3C=CC(C3)C2C(=O)N1c1ccc(S(=O)(=O)Nc2nccs2)cc1` (configuration not stated), -0.133% (inactive).
`O=C(NCC1CCCO1)C(C(=O)c1ccccc1)n1cc(Cl)ccc1=O` (configuration not stated): the reporter increase is 1.12% (inactive).
The result for `CC[C@@]12C(=O)N(c3ccccc3)C(=O)N1[C@H](c1ccc(Br)cc1)[C@@H]1C(=O)N(C(C)(C)C)C(=O)[C@@H]12` reads -1.3% (inactive).
For the molecule `CC(C)NC(=O)Nc1cccc2c1O[C@H](CN(C)S(=O)(=O)c1cccs1)[C@@H](C)CN([C@H](C)CO)C2=O`, the reporter increase is 0.641% (inactive).
As for `COC(=O)c1ccc(C(=O)NC2CC(C)(C)Cc3c2cnn3-c2ccc(F)cc2)nc1` (configuration not stated), the figure is 26.7% (active); as for `CN(CC1CCCO1)S(=O)(=O)c1ccc(C(=O)Nc2ccc([N+](=O)[O-])cc2)cc1` (configuration not stated), -5.35% (inactive); as for `C=CCn1c(SCC(=O)NCCCO)nc2sc3c(c2c1=O)CCC3`, 0.299% (inactive).
As to `Cc1cc(Cl)ccc1N1C(=O)CC(SCCC(=O)O)C1=O` (configuration not stated), the reporter increase is 1.84% (inactive).
The result for `O=C(Cc1ccccc1)Nc1ccc(C(=O)Nc2ccccc2C(=O)O)cc1` reads 1.55% (inactive); that for `Cc1cc(C)c2c(=O)n3c(nc2c1)C(CC(C)C)NC(=O)c1cc2ccccc2cc1-3` (configuration not stated), -7.33% (inactive).
In the case of `O=C(O[C@H]1[C@H](Cc2ccccc2)NS(=O)(=O)[C@H]2C[C@@H]3C=C[C@]12O3)c1ccc([N+](=O)[O-])cc1`, the reporter increase is 2.96% (inactive).
The result for `OCc1ccc(-c2ccccc2)c(-c2ccccc2)c1` reads 2.12% (inactive); that for `Cc1cc(C(=O)NC2CC(C)(C)Cc3c2cnn3-c2ccccc2)n[nH]1` (configuration not stated), -9.34% (inactive).
Take `O=C(CN1C(=O)NC2(CCc3ccccc32)C1=O)NC1CCCCC1` (configuration not stated): the reporter increase was 3.09% (inactive).
As for `CC(C)OCCCNC(=S)N1CCC(C(=O)c2ccc3c(c2)OCCO3)CC1`, the figure is -1.26% (inactive); as for `COc1ccc([C@@H]2[C@@H]3C(=O)N(C(C)(C)C)C(=O)[C@@H]3[C@]3(Cc4ccccc4)C(=O)N(c4cccc(Br)c4)C(=O)N23)cc1`, 36.7% (active).
As for `CN(C)C(=O)c1coc2nc3ccccc3nc12`, the figure is 0.129% (inactive); as for `O=C(Nc1ccccc1F)c1ccc(S(=O)(=O)N2CCCCCC2)cc1`, -0.684% (inactive).
On to `CS(=O)(=O)N(CC(O)Cn1c2ccccc2c2ccccc21)c1cccc2ccccc12` (configuration not stated), for which the reporter increase was -2.21% (inactive).
The result for `COCCNc1ncnc2c1ncn2[C@H]1CN(Cc2ccc(OC)cc2)C[C@@H](CO)O1` reads 0.218% (inactive); that for `CC(C)(Oc1ccc(C2CC2(Cl)Cl)cc1)C(=O)O` (configuration not stated), 4.07% (inactive); that for `CC(=O)c1ccc(S(=O)(=O)NCCC(=O)N2CCN(c3ccccn3)CC2)cc1`, -0.855% (inactive).
Turning to `Cc1cc2oc(=O)cc(CN(C)Cc3ccccc3)c2cc1Cl`, the reporter increase is 0.116% (inactive).
In the case of `CC(C)(C)N1C(=O)[C@H]2[C@@H](c3ccc(Br)cc3)N3C(=O)N(c4cccc(Cl)c4)C(=O)[C@@]3(C)[C@H]2C1=O`, the reporter increase was -3.13% (inactive).
As for `CCN1C(=O)CS/C1=N\c1nccs1`, the reporter increase is 0.352% (inactive).
On to `O=C1C(C=NCC2CCCO2)=C(O)c2ccccc21` (configuration not stated), for which the reporter increase was -4.51% (inactive).
The result for `O=C(O)CSCC(=O)Nc1ccc(C(F)(F)F)cc1` reads 1.33% (inactive).
For `CC(C)CCNC(=O)Cn1c(=O)oc2cc(S(=O)(=O)N3CC(C)CC(C)C3)ccc21` (configuration not stated), the reporter increase is 114% (active).
`COc1cc(CCN=Cc2ccccc2O)c([N+](=O)[O-])cc1OC`: the reporter increase was 2.9% (inactive).
